KDM5B inh: blocks human KDM5B histone demethylase activity | actives 2.6% (n = 220,000) | KDM5B demethylase, FDH-coupled NADH fluorescence (FDH is formaldehyde dehydrogenase) | AID 1347165 | Potency, µM (series often up to 57.7 µM), usual class: inhibitors; active = well fitted inhibition curve with a large enough effect; also: 0% is about no effect; nearly all actives have a fitted effect of over 70% in size
Target sequence (Q9UGL1 whole entry, looked up): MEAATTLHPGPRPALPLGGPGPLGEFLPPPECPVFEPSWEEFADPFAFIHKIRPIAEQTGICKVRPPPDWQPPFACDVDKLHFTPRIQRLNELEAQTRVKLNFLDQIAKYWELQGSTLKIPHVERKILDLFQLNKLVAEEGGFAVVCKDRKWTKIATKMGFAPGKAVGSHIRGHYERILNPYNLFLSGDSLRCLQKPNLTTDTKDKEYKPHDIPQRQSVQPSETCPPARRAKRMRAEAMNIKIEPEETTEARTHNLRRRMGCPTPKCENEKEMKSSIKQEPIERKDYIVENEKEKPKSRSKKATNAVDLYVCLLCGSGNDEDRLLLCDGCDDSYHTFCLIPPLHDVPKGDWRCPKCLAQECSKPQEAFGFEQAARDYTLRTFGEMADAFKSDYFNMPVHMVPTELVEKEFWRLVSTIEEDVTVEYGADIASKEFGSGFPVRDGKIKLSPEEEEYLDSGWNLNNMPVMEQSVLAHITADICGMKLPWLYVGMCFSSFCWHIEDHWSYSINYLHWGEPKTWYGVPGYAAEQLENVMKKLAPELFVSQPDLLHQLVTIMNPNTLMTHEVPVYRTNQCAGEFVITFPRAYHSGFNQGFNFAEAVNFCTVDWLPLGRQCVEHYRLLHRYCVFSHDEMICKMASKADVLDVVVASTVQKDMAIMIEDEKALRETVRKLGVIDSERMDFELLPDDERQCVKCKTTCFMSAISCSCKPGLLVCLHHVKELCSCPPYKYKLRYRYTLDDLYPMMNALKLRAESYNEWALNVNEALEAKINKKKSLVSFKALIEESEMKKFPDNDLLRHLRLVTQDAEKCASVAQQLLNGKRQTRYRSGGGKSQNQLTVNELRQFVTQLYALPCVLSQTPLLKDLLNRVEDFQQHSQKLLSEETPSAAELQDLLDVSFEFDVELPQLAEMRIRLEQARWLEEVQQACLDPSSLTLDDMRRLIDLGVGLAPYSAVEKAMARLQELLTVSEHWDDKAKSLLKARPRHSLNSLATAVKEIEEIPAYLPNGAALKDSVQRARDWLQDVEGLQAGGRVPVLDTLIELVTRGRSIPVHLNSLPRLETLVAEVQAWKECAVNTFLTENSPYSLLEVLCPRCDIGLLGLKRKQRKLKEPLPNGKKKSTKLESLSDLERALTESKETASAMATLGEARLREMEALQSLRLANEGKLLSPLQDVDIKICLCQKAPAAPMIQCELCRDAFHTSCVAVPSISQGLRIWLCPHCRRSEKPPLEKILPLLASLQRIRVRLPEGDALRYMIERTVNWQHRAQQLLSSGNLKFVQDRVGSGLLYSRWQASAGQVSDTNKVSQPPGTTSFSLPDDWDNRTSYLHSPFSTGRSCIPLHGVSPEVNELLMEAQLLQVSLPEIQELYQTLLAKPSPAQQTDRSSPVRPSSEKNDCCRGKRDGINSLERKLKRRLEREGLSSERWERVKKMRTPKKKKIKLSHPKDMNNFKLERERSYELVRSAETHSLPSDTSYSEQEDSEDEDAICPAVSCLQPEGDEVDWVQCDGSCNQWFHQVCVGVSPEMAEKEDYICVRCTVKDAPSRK
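Compound dilutions met 200 nM (final) KDM5BΔAP for 10 min at room temperature before substrate addition. The substrate mix held 12.5 µM H3K4me3 with cofactors 25 µM α-ketoglutarate and 50 µM Fe²⁺. NADH signal gain over 30 min defined activity.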
* hit, by the source's call; i = inactive. Only a selection was taken, and hits are over-represented in it overall. Potency is read from the fitted curve at half-maximal effect.

SMILES | KDM5B inh
O=C(Nc1cccc(F)c1)C1CCN(c2cc(C(F)(F)F)ncn2)CC1 | i
CC(NC(=O)CSc1nc(CN2CCOCC2)nc2ccccc12)c1ccccc1 (configuration not stated) | i
COc1ccc(CC(=O)Nc2ccc3ncnc(N4CCCCC4)c3c2)c(Cl)c1 | 32µM*
O=C(O)C(c1c[nH]c2ccccc12)N1CCN(S(=O)(=O)c2ccccc2)CC1 (configuration not stated) | i
CN1CCC2(C1)CN(Cc1ccccc1)c1ccc(C(=O)NCC[S+](C)(=O)[O-])cc12 (configuration not stated) | 35µM*
NC1(C(=O)N2CCCC(CCc3ccccc3F)C2)CCC1 (configuration not stated) | i
CC(C)OC(=O)/C(C#N)=C\c1ccc(-c2cc(Cl)ccc2Cl)o1 | i
COc1ccc(C2CCCN2Cc2cc(=O)oc3cc(C)ccc23)cc1 (configuration not stated) | i
COc1ccc(-c2noc(-c3cccn3CC(=O)NCc3ccc(OC)c(OC)c3)n2)cc1F | i
COc1ccc(-c2cc3nc4c(c(=O)n3[nH]2)CN(C(=O)c2ccc(Cc3c(C)noc3C)o2)CC4)cc1 | 28µM*
CN(C)CC(NC(=O)CNC(=O)NCc1ccccc1)c1ccccc1 (configuration not stated) | i
O=C(OCc1cccc(Br)c1)c1ccc(O)cc1 | i
CC(NC(=O)C1CC1)C1CC2CCC1C2 (configuration not stated) | i
Cc1cn2nc(-c3nc(C4CCCN(C(=O)c5cccc(Cl)c5)C4)no3)cc2c(=O)[nH]1 (configuration not stated) | i
CC(C)c1ccc(NC(=O)C2CC(=O)Nc3nc(N4CCOCC4)nc(N)c32)cc1 (configuration not stated) | i
O=C(NC1C2CC3CC(C2)CC1C3)c1cc(-c2ccncc2)nc2ccc(Br)cc12 (configuration not stated) | i
Cc1cc(C(=O)N2CCCn3cc(-c4ccccc4F)nc32)nn1C | i
O=Cc1ccccc1-c1cccc(Cl)c1 | i
CCc1noc(-c2cccn3c(CNC(=O)c4ccccn4)nnc23)n1 | 25µM*
CCCc1nnc(C[C@@H]2C[C@@H](C(C)C)[C@H](CNc3cccnc3)C=C2C)o1 | 10µM*
Cc1ccc(F)c2c(C=O)c(C(C)(C)C)[nH]c12 | i
Cc1cccc(C(=O)N2CCC(Oc3ncccc3C(N)=O)C2)c1 (configuration not stated) | i
COc1cc(CNC(=O)c2cc(-c3ccc(F)cc3)cc3ncn(C)c23)ccn1 | 32µM*
CN(CC(=O)N1CCc2ccccc2C1)S(=O)(=O)c1ccc(F)cc1 | i
CN(Cc1ccc(C(=O)NCC(F)(F)F)cc1)C(=O)CCc1ccccc1 | i
SMILES | KDM5B inh
OC1(CN2CCCCC2)CCN(Cc2cccc(F)c2F)C1 (configuration not stated) | i
Cc1cc(-c2csc(N)n2)c(C)n1-c1c(C)n(C)n(-c2ccccc2)c1=O | i
COC(=O)c1ccc2nc(C[C@@H]3C[C@@H](C(C)C)[C@H](CNCc4ccccc4F)C=C3C)[nH]c2c1 | i
CCCc1cc(=O)[nH]c(Nc2nc(C)c3ccc(C)cc3n2)n1 | i
CC(C)C(=O)N(Cc1ccc(-c2cccc(Cl)c2)o1)C1CCS(=O)(=O)C1 (configuration not stated) | i
CN(C)c1ccc(-c2nnc([C@H]3CCN(CC4CCCCC4)C3)o2)cc1 | 32µM*
O=C1NC2(CCN([S+](=O)([O-])c3ccccc3)C2)COc2ccccc21 (configuration not stated) | i
CC(=O)c1ccc(NC(=O)N2C[C@@H]3C[C@H](C2)c2ccc(NC(=O)c4cccs4)c(=O)n2C3)cc1 | i
COCCN(Cc1cccs1)S(=O)(=O)c1ccc(C(=O)O)cc1 | i
COc1ccc(Nc2ccc3c(n2)CN(Cc2ccc(C(F)(F)F)cc2)C(=O)CO3)cn1 | 11µM*
COc1ccc(C(=O)N2CCC3(CC2)C(OC)CN3c2cccc(F)c2)cn1 (configuration not stated) | i
O=C(CCCc1c[nH]c2ccccc12)Nc1ccc(Br)cc1 | i
O=C(Nc1cccnc1)c1nc2c(o1)CCN(Cc1cccc(O)c1)CC2 | i
COc1ccc(F)cc1Nc1cnc2ccc(N(C)Cc3cccnc3)nn12 | 32µM*
COc1ccc(S(=O)(=O)Nc2ccc3n(c2=O)C[C@H]2C[C@@H]3CN(C(=O)c3ccccn3)C2)cc1 | i
COc1cccc(C(=O)NCCn2ccn3nc(-c4ccc(F)cc4)cc3c2=O)c1OC | i
N#Cc1cccc(NC(=O)N2C[C@@H]3C[C@H](C2)c2ccc(-c4ccc(OC(F)(F)F)cc4)c(=O)n2C3)c1 | i
